Sfp inh – blocks B. subtilis Sfp PPTase activity. Q9F4F7. 3.5% of 310,000 active. Biochemical Sfp PPTase activity, qHTS. Potency, µM, without a hit: largest response in the series, negative = inhibition, hits mostly inhibitors;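 note: the enzyme is Sfp with the accession as filed and its product quenches rhodamine fluorescence; 0% = enzyme reaction without inhibitor and -100% = no enzyme wells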
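Buffer: 50 mM Hepes-Na pH 7.6, 10 mM MgCl2, 0.01% Nonidet P-40, 0.01% BSA. Enzyme 15 nM, pre-exposed to compound 15 min; substrates then added and fluorescence change tracked over 30 min.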
TDP1 block – blocks human tyrosyl-DNA phosphodiesterase 1; recombinant TDP1, AlphaScreen DNA substrate cleavage; AID 485290; 0.28% of 350,000 active; Potency, µM (doses to about 130 µM), for the others: at the highest dose activity change, negative = inhibition, most hits filed as inhibitors; Q9NUW8; note: % is set by controls: 0 for no effect and ±100 for the full control effect; nearly all actives have a fitted effect of over 40% in size
Target sequence (Q9NUW8 whole entry, looked up): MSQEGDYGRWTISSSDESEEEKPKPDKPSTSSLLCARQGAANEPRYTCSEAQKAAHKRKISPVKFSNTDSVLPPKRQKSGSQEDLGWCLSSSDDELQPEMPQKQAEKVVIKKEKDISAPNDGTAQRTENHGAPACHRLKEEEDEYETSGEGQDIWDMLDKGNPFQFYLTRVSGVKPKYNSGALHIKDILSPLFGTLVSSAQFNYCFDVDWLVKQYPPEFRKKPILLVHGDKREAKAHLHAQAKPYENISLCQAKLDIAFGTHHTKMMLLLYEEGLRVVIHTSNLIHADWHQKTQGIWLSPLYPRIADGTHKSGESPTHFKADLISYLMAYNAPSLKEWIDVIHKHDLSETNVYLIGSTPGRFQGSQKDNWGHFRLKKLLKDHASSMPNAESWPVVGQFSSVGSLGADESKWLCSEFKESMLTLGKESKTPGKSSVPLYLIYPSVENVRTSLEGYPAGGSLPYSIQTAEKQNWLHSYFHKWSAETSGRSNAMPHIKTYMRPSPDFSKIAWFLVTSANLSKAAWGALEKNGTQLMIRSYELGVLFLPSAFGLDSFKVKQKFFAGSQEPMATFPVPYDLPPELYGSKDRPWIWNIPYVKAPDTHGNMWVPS
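Compounds were preincubated with Tdp1 (1 nM final) for 15 min at room temperature before substrate (15 nM final) started a 5 min reaction; beads (10 ug/ml final) were then added for 10 min before AlphaScreen detection.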
JMJD2A Tudor inh – inhibitors of human JMJD2A Tudor domain | AlphaScreen JMJD2A-Tudor / H3K4me3 peptide binding | Potency, µM (top dose mostly 114 µM), inactives show top-dose activity change, negative = inhibition, most hits filed as inhibitors | O75164 | AID 504339 | 4.4% of 390,000 active; note: % is set by controls: 0 for no effect and ±100 for the full control effect; nearly all actives have a fitted effect of over 50% in size
HP1b chromo inh – blocks HP1-beta chromodomain binding to methylated histone tails | AlphaScreen HP1-beta / biotin-H3K9me3 peptide binding | Potency, µM (highest dose often 114 µM), without a hit: at the top dose activity change, negative = inhibition, actives largely listed as inhibitors | 0.56% of 390,000 active | AID 540317; note: nearly all actives have a fitted effect of over 70% in size
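HP1-beta protein (50 nM final) preincubated 30 min at room temperature with biotinylated H3(1-18)K9me3 peptide (50 nM) in PBS pH 7.4, 0.01% Tween-20, then compound added for 30 min. AlphaScreen streptavidin donor/nickel chelate acceptor beads (10 ug/mL final), 30 min dark, luminescence read.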
G9a inh – inhibitors of human histone lysine methyltransferase G9a | Q96KQ7 | G9a H3K9 monomethylation, AlphaScreen, 2 h | Potency, µM (series often up to 102 µM), inactives show at the highest dose activity, negative = inhibition, usual class: inhibitors | 8.8% of 350,000 active | AID 504332; note: % is set by controls: 0 for no effect and ±100 for the full control effect; nearly all actives have a fitted effect of over 75% in size
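Signal arises when biotinylated H3K9 peptide, once monomethylated, bridges streptavidin donor and antibody-captured acceptor beads. Enzyme at 20 nM was preincubated 15 min with test compounds; peptide 500 nM and SAM 20 uM then reacted for 2 h.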
BAZ2B inh – inhibitors of human BAZ2B bromodomain. Q9UIF8. AlphaScreen BAZ2B-H3K14Ac peptide displacement. Potency, µM (top dose mostly 114 µM), for inactives: at the highest dose activity change, negative = inhibition, most hits filed as inhibitors. 4.4% of 360,000 active; note: % is set by controls: 0 for no effect and ±100 for the full control effect; nearly all actives have a fitted effect of over 60% in size
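Inhibition is scored as reduced AlphaScreen emission. The BAZ2B/b-H3(5-23)K14Ac complex (50 nM each) in PBS pH 7.4, 0.01% Tween-20 meets compound (up to 110 uM) for 30 min at RT before bead addition.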
Numbers without * were called inactive; ! = not confirmed by another sample; [ ] = dose if it differs, or a comment. Most compounds without a hit are left out; they make up all but 12% or so of the library. Calls come from the whole dose curve; as a rule, active = well fitted curve in the direction sought with a large enough effect; inconclusive = small, poorly fitted or top-dose-only effect, or another doubt; inactive = no such curve, though single readings can be large; an effect the other way counts as inactive or inconclusive. Potency is the fitted concentration of half-maximal effect.

Results for Cc1cccc(Nc2ccccc2)c1 ?
Sfp inh: 16%; TDP1 block: 2%; JMJD2A Tudor inh: 9%; HP1b chromo inh: 59%; G9a inh: -9%[12.7 µM]; BAZ2B inh: 3%

What do the screens show for `Oc1c(/C=C/C=C/C=Nc2ccccc2)sc(=S)n1Cc1ccccc1`?
Sfp inh: inconclusive; JMJD2A Tudor inh: inconclusive; HP1b chromo inh: inconclusive; G9a inh: 2.2µM*; BAZ2B inh: inconclusive

Results for O=C(CSc1nc(-c2ccco2)nc2cc(=O)[nH]n12)Nc1ccccc1Cl ?
JMJD2A Tudor inh: -3%; HP1b chromo inh: 23%; G9a inh: -4%[59 µM]; BAZ2B inh: -16%

How did CCC(C)NS(=O)(=O)c1ccc(NC(=O)CNCc2cccs2)cc1 (stereo not given) do in these assays?
JMJD2A Tudor inh: 25µM*; HP1b chromo inh: -11%

How did CCOc1cccc(-c2c(C(=O)N/N=C(\C)c3cccs3)nnn2-c2nonc2N)c1 do in these assays?
Sfp inh: 23%; TDP1 block: 1%; JMJD2A Tudor inh: -23%; HP1b chromo inh: 34%; BAZ2B inh: -1%

What do the screens show for `CC(C)CCNC(=O)C(=O)NCC1OCCCN1S(=O)(=O)c1cccs1` (stereo not given)?
Sfp inh: 7%; TDP1 block: 2%; JMJD2A Tudor inh: 11%; HP1b chromo inh: 1%; G9a inh: 14%; BAZ2B inh: -12%

Results for COC(=O)c1ccc(Cn2cc([N+](=O)[O-])cn2)cc1 ?
Sfp inh: 18%; TDP1 block: 1%; JMJD2A Tudor inh: 1%; HP1b chromo inh: 28%; G9a inh: -2%; BAZ2B inh: -15%

How did CC(=O)c1cc2c(cc1NC(=O)CSc1ccc(S(=O)(=O)N(C)C)cn1)OCO2 do in these assays?
TDP1 block: 3%; JMJD2A Tudor inh: 16%; HP1b chromo inh: 56%; G9a inh: 1%[12.7 µM]; BAZ2B inh: -6%

How did C/C(=N\NC(=O)c1cc([N+](=O)[O-])cc([N+](=O)[O-])c1)c1ccco1 do in these assays?
Sfp inh: 35µM*; TDP1 block: 6%; JMJD2A Tudor inh: -13%; HP1b chromo inh: 18%; BAZ2B inh: -10%

Results for CC1CCC2(CC1)NC(=O)N(CC(=O)Nc1cccc(S(=O)(=O)N3CCCCC3)c1)C2=O (stereo not given) ?
TDP1 block: 4%; JMJD2A Tudor inh: inconclusive; HP1b chromo inh: -3%

What do the screens show for `CCN1CCN(C(=O)C2CCN(Cc3cc(Cl)ccc3O)CC2)CC1`?
Sfp inh: -12%; TDP1 block: -8%; JMJD2A Tudor inh: 10µM*; HP1b chromo inh: inconclusive; G9a inh: 10µM*; BAZ2B inh: inconclusive

Results for OCCN1CCN(C(=S)Nc2ccc(SC(F)F)cc2)CC1 ?
Sfp inh: 2%; TDP1 block: 5%; JMJD2A Tudor inh: -2%; HP1b chromo inh: 34%; G9a inh: 3%; BAZ2B inh: -3%

Results for CCc1ccc(C(C)NC(=O)c2ncn[nH]2)cc1 (stereo not given) ?
Sfp inh: -1%; TDP1 block: 0%; JMJD2A Tudor inh: -19%[57.1 µM]; HP1b chromo inh: 57%; G9a inh: -8%[59 µM]; BAZ2B inh: 50µM*

Results for CCn1c(O)c(C=NCc2ccccc2)sc1=S ?
Sfp inh: -14%; TDP1 block: 10%; JMJD2A Tudor inh: inconclusive; HP1b chromo inh: 6%; BAZ2B inh: inconclusive

Results for NC(=O)c1ncn([C@@H]2O[C@H](CO)[C@@H](O)[C@H]2O)c1O ?
Sfp inh: -5%; TDP1 block: 7%[56.1 µM]; JMJD2A Tudor inh: -19%; HP1b chromo inh: 32%; G9a inh: 25µM*!; BAZ2B inh: -17%

Results for Cc1cccc(NC(=O)NC2COc3ccccc3C2)c1C (stereo not given) ?
TDP1 block: 3%; JMJD2A Tudor inh: -6%; HP1b chromo inh: 22%[57 µM]; G9a inh: 5%[59 µM]; BAZ2B inh: 4%

What do the screens show for `COc1ccc(C(=O)Nc2nc3n(n2)C(c2ccc(Cl)cc2)C=C(c2ccccc2)N3)cc1OC` (stereo not given)?
TDP1 block: 6%; JMJD2A Tudor inh: 56µM*; HP1b chromo inh: 26%; G9a inh: inconclusive; BAZ2B inh: 28µM*

How did S=C1NCCc2ccc(Cl)cc2C1c1ccccc1 (stereo not given) do in these assays?
Sfp inh: 14%; TDP1 block: 5%; JMJD2A Tudor inh: inconclusive; HP1b chromo inh: inconclusive; G9a inh: -17%[59 µM]; BAZ2B inh: 40µM*

How did CN(C)S(=O)(=O)c1ccc(C(=O)Oc2cc(=O)[nH]c3ccccc23)cc1 do in these assays?
Sfp inh: 7%; TDP1 block: 5%; JMJD2A Tudor inh: -14%; HP1b chromo inh: 44%; G9a inh: 71µM*; BAZ2B inh: -2%

What do the screens show for `O=C1N=C(N2CCN(c3ccccc3)CC2)S/C1=C/c1ccco1`?
Sfp inh: -6%; TDP1 block: 3%; JMJD2A Tudor inh: inconclusive; HP1b chromo inh: 3%; G9a inh: 50µM*; BAZ2B inh: 45µM*

What do the screens show for `Cc1ccc(-n2c(C(C)n3nc(C)c([N+](=O)[O-])c3C)n[nH]c2=S)cc1` (stereo not given)?
Sfp inh: -2%; TDP1 block: 5%; JMJD2A Tudor inh: 13µM*; HP1b chromo inh: -79%; G9a inh: 4µM*; BAZ2B inh: 10%

Results for CC1(c2ccccc2)CC(c2ccccc2)=Nc2ccccc2N1 (stereo not given) ?
Sfp inh: 15%; JMJD2A Tudor inh: -19%; HP1b chromo inh: 7%; BAZ2B inh: inconclusive

Results for C#CCSc1nc2sc3c(c2c(=O)n1C)CCC3 ?
Sfp inh: -2%; JMJD2A Tudor inh: 79µM*; HP1b chromo inh: inconclusive; G9a inh: 45µM*; BAZ2B inh: 50µM*

What do the screens show for `CCCCn1c(N)c(N(CCOC)C(=O)c2ccc(N3CCCC3=O)cc2)c(=O)[nH]c1=O`?
TDP1 block: 0%; JMJD2A Tudor inh: -13%; HP1b chromo inh: 29%; G9a inh: -4%[12.7 µM]; BAZ2B inh: 10%

How did Cc1ccccc1OCC(=O)Nc1ccccc1N1CCC(C)CC1 do in these assays?
Sfp inh: 2%; TDP1 block: -5%; JMJD2A Tudor inh: 48%; HP1b chromo inh: 110%; G9a inh: 77%; BAZ2B inh: 11%

What do the screens show for `CC(NCCC(c1ccccc1)c1ccccc1)c1ccccc1` (stereo not given)?
Sfp inh: 25µM*!; TDP1 block: 5%; JMJD2A Tudor inh: -6%; HP1b chromo inh: 41%; G9a inh: inconclusive; BAZ2B inh: -14%

What do the screens show for `O=C(Cn1ccnc1)c1ccc(O)c(O)c1`?
JMJD2A Tudor inh: 22µM*; HP1b chromo inh: 15%; G9a inh: inconclusive; BAZ2B inh: 56µM*

High-throughput results (PubChem)
